# Measurements taken from ChEMBL document CHEMBL4513216, “Probing the Open Global Health Chemical Diversity Library for Multistage-Active Starting Points for Next-Generation Antimalarials” (ACS Infect Dis, 2020).
# Hit rate of the full screen: of about 69,000 compounds, about 8,600 (12%) showed an effect of 50% or more. What follows is part of a selection rich in strong results, with near analogues and random picks from the rest.
# Tested on: Plasmodium berghei
# Test: Screen against P. berghei liver stage (PbLuc), transformed with Luciferase, at 10uM
# Type: functional, HepG2
# Details: tested at 10 uM
row,SMILES,INHIBITION
1,CC(C)CC(=O)NC1CC2(CCN(CCF)CC2)Oc2ccccc21 (stereo not drawn),34.6%
2,Cc1nc(CN2CCCC(N(C)Cc3nccn3C)C2)no1 (stereo not drawn),13.3%
3,COc1ccc([C@@H]2CN(Cc3cccnc3N)C[C@H]2N(C)C)cc1,30.3%
4,Cc1ccc(C(=O)NCC(O)c2cnn(C)c2)c(Br)c1 (stereo not drawn),29.7%
5,COC(=O)CNC(=O)c1cc(-c2ccccc2)nc2ncnn12,28.2%
6,O=C(NCCN1CCCCC1)C(c1ccccc1)N1CCCC1 (stereo not drawn),-22.1%
7,COc1ccc(CCc2nnc(NC(=O)C3CC34CCC4)s2)cc1OC (stereo not drawn),4.32%
8,CCc1nc2n(n1)CC(NCc1cnc(-c3ccccc3)nc1)CC2 (stereo not drawn),31.9%
9,COc1ccc(CN(C)CC(O)COCc2ccccc2Cl)c(OC)c1 (stereo not drawn),48.2%
10,CNc1nc(C2CCCN2C(C)=O)nc2c1CN(CCO)CC2 (stereo not drawn),11.5%
11,COCCNC(=O)N1CC(Cc2ccccc2F)C1,-20.6%
12,CC(C)(C)n1nc(C2CC2)cc1C(=O)NC1CCN(CC(N)=O)CC1,56%
13,CC(C)(C)C(=O)N1CCN(CCOc2cccc(C#N)c2)CC1,-18%
14,N[C@H]1CCCN(C(=O)c2cnc(COc3ccccc3)nc2O)C1,-58%
15,Cc1nnc(N2CCCC3(CN(Cc4ccc(C)s4)CCO3)C2)o1 (stereo not drawn),1.81%
16,C[C@]1(O)CN(Cc2cccc(C(=O)O)c2)CC[C@@H]1Oc1cccc(F)c1,17.4%
17,CCNC(=O)[C@@H]1C[C@H](N)CN1c1cc(C(F)(F)F)nc(N2CCCC2)n1,-122%
18,CCN(C)c1ncnc2c1CCN(Cc1ccc(F)cc1)CC2,22.5%
19,O=C1CC[C@@H]2[C@@H](CCN2C(=O)c2ccsc2)N1CC1CC1,47.8%
20,O=C([C@@H]1CCS(=O)(=O)[C@@H]2CN(c3ncccn3)C[C@@H]21)N1CCOCC1,23.1%
21,Cc1cc(C)n(CC(=O)N2CCCC2c2cc3cccnc3[nH]2)n1 (stereo not drawn),9.05%
22,Cc1ccc2c(c1)C1(CCNCC1)CC2NCCO (stereo not drawn),55.7%
23,Cc1noc(C)c1CN1CCC2(CCN(Cc3cccc(F)c3)CC2)C1,60.2%

row,SMILES,INHIBITION
1,CC(C)c1cc(C(=O)N2CCC3(CCc4ccccc4C(=O)N3)C2)on1 (stereo not drawn),22.45%
2,COc1cccc(-c2ccnc(C3CCNCC3)c2)c1,-23.8%
3,Cc1nc(C)n(CCCNc2ncnc3onc(C)c23)n1,19.2%
4,Cc1cc(N2CCC(Cc3cccnc3)CC2)ncn1,39.7%
5,Cc1[nH]ncc1CCCNC(=O)Nc1ccc(S(C)(=O)=O)nc1,22.6%
6,CC(=O)N1CCC(C(=O)NCCc2c[nH]c3cc(C)ccc23)CC1,11.9%
7,CNCCCNc1nc(C2CCCC2)nc2c1cnn2C,37.1%
8,CCC(Nc1ccc(Oc2cccc(C#N)c2)cc1)C(N)=O (stereo not drawn),39.7%
9,Cc1cc(NCCc2nc(C)c[nH]2)nc(-c2ccccc2O)n1,43.6%
10,Cn1cc(N2CCCC(SCc3nc(C4CC4)no3)C2=O)cn1 (stereo not drawn),51.2%
11,Cc1cc(CN(C)C(=O)c2ccc(Cl)c(N3CCCC3=O)c2)no1,-11.4%
12,O=C(Cc1ccsc1)N1CCCC(c2n[nH]c3nccnc23)C1 (stereo not drawn),59.1%
13,CC(C)n1ccnc1CN1CCOC(C)(C(=O)N2CCOCC2)C1 (stereo not drawn),38.2%
14,Cc1nnc([C@H]2C[C@@H]3CCN(Cc4ccc(C)o4)C[C@H]3O2)[nH]1,31.7%
15,COc1ccc(CNCc2ccc(N3CCCCC3)nc2)cc1OC,52.7%
16,Cn1cccc1C(=O)N[C@@H]1CN(Cc2cccs2)[C@@H]2COC[C@@H]21,-4.88%
17,CCN1CCn2c(C)cnc2C12CCN(C(=O)N(C)C)CC2,-18.4%
18,CNC(=O)CN1CC[C@H]2CN(C(=O)c3cc[nH]n3)C[C@H]2C1,41.1%
19,COCC(=O)N1CC[C@H]2C[C@H](C)O[C@@H]2C1,38.1%
20,O=C(c1cnccn1)N1CCn2cnc(COCC3CC3)c2C1,60.1%
21,COCC1COCCC12CCN(C(=O)CCc1ccccc1C)CC2 (stereo not drawn),-30.6%
22,CN(C)c1ncc(NC(=O)c2cccc(Nc3cnn(C)c3)c2)cn1,36.5%
23,CN(C(=O)c1ccc[nH]1)C1CC(=O)N(Cc2ccccc2)C1=O (stereo not drawn),15.2%

row,SMILES,INHIBITION
1,CC(C)CN1CCO[C@H]2CCN(c3cnccn3)CC[C@@H]21,16.6%
2,CCOC(=O)N1CCCn2nc(C(=O)NCCN(C)C)cc2C1,-10.2%
3,OCCN1CCN(Cc2coc(-c3ccccc3Cl)n2)CC1,-113%
4,O=C(Nc1ccc(Cl)cn1)c1cncc(C2CCNCC2)n1,-10.4%
5,COC[C@]1(O)CCN(C(=O)c2ccc(CN(C)C)o2)CC1(C)C,76.5%
6,CCCNC(=O)CN1CCOC(CC)C1 (stereo not drawn),61.3%
7,O=C(c1ccc(Br)cc1F)N1CCc2ccncc21,-4.91%
8,CS(=O)(=O)N[C@@H]1CN(C(=O)c2ccccn2)[C@@H]2CCCO[C@@H]21,37.5%
9,CCN(CC)c1ncc2c(c1C(=O)O)CCN(C1CCOC1)C2 (stereo not drawn),15.7%
10,CN(Cc1cc(C(C)(C)C)n[nH]1)C(=O)c1cn2ccsc2n1,-11.5%
11,CC(C)(C)SCC(=O)NCCc1csc(N2CCCC2)n1,78.2%
12,Cn1ccnc1CN1CCN(CC(O)c2cc(F)ccc2F)CC1 (stereo not drawn),21.5%
13,CN(C)CC(=O)NC1CC(=O)N(CCc2ccccc2)C1 (stereo not drawn),11.2%
14,Cc1cc(C(=O)N2C[C@@H]3CCCO[C@@H]3[C@H](N3CCOCC3)C2)c(C)[nH]1,4.02%
15,CCc1nc(C#N)c(N2CCC(c3nc(-c4ccccc4)no3)CC2)o1,34.6%
16,CCc1nnc2n1CCN(C(=O)c1cc3c(F)cccc3[nH]1)C2,21%
17,c1ccc(CN2CCc3ncnc(C4CC4)c3CC2)nc1,21.1%
18,Cc1nonc1OCCNc1ncnc2sc3c(c12)CCNC3,6.94%
19,CSc1ncc(C(=O)NCCn2nccc2C)cn1,5.785%
20,O=C(c1cccs1)N1CC[C@H]2C[C@@H](c3nnc(C4CC4)o3)O[C@@H]2C1,26.7%
21,c1cnc(Nc2cncc(C3CCCN(c4cnccn4)C3)n2)nc1 (stereo not drawn),-6.3%
22,CCN(CCO)C(=O)c1cc(Cn2c(C)nc3ccccc32)[nH]n1,24.9%
